Test results published in PubChem BioAssay (Tox21).
Records with an inconclusive call do not appear. Active and inactive are the calls of the source. Unless noted, calls follow the shape of the full dose curve.

Legend:
[1] = Nuclear factor erythroid 2-related factor 2/antioxidant responsive element (Nrf2/ARE) small molecule agonists: qHTS cell viability counter screen in human keratinocytes (AID 1919968; active = well fitted curve in the direction sought with a large enough effect in the repeat runs; an effect the other way counts as inactive or inconclusive; also: nearly all actives have a fitted effect of over 55% in size; also: potency is read from the fitted curve at half-maximal effect)
Method in brief: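 KeratinoSens cells (HaCaT keratinocytes stably carrying an ARE-luciferase reporter) were seeded at 1,500 cells/well and rested 5 h at 37 C/5% CO2. They were then exposed to compounds in DMSO for 23 h. Viability was read by CellTiter-Fluor fluorescence after 1 h.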

[2] = Nuclear factor erythroid 2-related factor 2/antioxidant responsive element (Nrf2/ARE) small molecule agonists: luciferase reporter gene qHTS assay in human keratinocytes (AID 1919969); also: nearly all actives have a fitted effect of over 35% in size; also: potency is read from the fitted curve at half-maximal effect
[3] = biological target: KiSS-1 receptor (Homo sapiens) (UniProt Q969F8); assay: Human kisspeptin (KISS1R) small molecule agonists, calcium flux assay in KISS1R-HEK293 cells (AID 1920064; active = well fitted curve in the direction sought with a large enough effect in the repeat runs; an effect the other way counts as inactive or inconclusive)
KiSS-1 receptor (Homo sapiens), sequence (Q969F8 whole entry, looked up): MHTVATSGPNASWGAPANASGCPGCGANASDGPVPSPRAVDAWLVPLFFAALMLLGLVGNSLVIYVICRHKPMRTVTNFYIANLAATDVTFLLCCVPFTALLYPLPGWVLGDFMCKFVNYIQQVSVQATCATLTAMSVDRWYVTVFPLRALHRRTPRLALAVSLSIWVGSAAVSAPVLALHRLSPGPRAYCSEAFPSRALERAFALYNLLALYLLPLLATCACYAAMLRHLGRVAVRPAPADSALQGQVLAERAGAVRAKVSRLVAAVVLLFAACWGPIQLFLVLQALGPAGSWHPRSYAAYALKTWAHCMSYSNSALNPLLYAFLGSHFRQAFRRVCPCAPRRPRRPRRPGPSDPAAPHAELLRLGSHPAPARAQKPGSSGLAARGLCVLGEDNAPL
Method in brief: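 HEK293 cells stably expressing human KISS1R were plated 18 h at 37 °C, loaded with calcium dye for 1 h at 37 °C, then given compound by pin tool. Fluorescence (Ex/Em 480/540) was read kinetically for 3 min.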

[4] = G protein-coupled receptor (GPCR) small molecule agonists, calcium flux assay: HEK293 wild type cell line counter screen (AID 1920065)
Method in brief: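 Cells were plated and cultured 18 h at 37 C/5% CO2, then loaded with calcium dye for 1 h at 37 C. Compounds in DMSO were pin-transferred in agonist mode, and fluorescence (Ex/Em 480/540) was read kinetically for 3 min at 1 s intervals.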

[5] = p53 small molecule agonists, cell-based qHTS assay with human liver microsomes: qHTS cell viability counter screen (AID 1963579); also: nearly all actives have a fitted effect of over 45% in size; also: potency is read from the fitted curve at half-maximal effect
Method in brief: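 Metabolically activated exposure: compounds, human liver microsomes and NADPH (0.5 mg/mL final apiece) were added to p53RE-bla cells seeded 5 h earlier, left 16 h at 37 C, and then assessed for viability by CellTiter-Glo luminescence.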

[6] = p53 small molecule agonists, cell-based qHTS assay with rat liver microsomes: qHTS cell viability counter screen (AID 1963580); also: nearly all actives have a fitted effect of over 45% in size; also: potency is read from the fitted curve at half-maximal effect
Method in brief: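 HCT-116 p53RE-bla, 4,000 cells/well, 5 h pre-incubation; cpd + rat liver microsomes 0.5 mg/mL + NADPH 0.5 mg/mL (final); 16 h, 37 C; CellTiter-Glo, 30 min RT; luminescence.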

[7] = biological target: 5-hydroxytryptamine receptor 2A (Homo sapiens) (UniProt P28223); assay: 5-hydroxytryptamine receptor 2A (HTR2A) small molecule agonists, cell-based qHTS assay (AID 1963587); also: nearly all actives have a fitted effect of over 30% in size; also: potency is read from the fitted curve at half-maximal effect
5-hydroxytryptamine receptor 2A (Homo sapiens), sequence (P28223 whole entry, looked up): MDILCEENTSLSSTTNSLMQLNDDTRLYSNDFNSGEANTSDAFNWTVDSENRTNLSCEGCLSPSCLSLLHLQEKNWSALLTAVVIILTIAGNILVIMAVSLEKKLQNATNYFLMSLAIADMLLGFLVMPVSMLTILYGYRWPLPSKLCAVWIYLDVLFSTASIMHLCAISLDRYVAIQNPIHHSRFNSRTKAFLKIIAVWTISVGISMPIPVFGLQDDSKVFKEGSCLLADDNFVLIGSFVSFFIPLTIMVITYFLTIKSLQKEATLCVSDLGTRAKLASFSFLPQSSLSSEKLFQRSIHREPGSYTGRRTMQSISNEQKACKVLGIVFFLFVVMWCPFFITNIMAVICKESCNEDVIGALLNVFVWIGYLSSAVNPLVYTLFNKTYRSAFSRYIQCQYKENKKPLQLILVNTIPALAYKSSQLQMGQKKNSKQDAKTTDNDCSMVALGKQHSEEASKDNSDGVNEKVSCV
Method in brief: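 Kinetic calcium-flux fluorescence (2 min, 1 sec intervals) after compound addition in agonist mode. HTR2A-CHO cells were cultured 18 h, then dye-loaded 1 h at 37 C.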

[8] = p53 small molecule agonists, cell-based qHTS assay with rat liver microsomes (AID 1963578)
Method in brief: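 Agonist mode in p53RE-bla reporter cells, with compounds co-incubated 16 h at 37 C alongside 0.5 mg/mL rat liver microsomes and 0.5 mg/mL NADPH (final), followed by a 2 h LiveBLAzer detection step.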

[9] = p53 small molecule agonists, cell-based qHTS assay: qHTS cell viability counter screen (AID 1963581); also: nearly all actives have a fitted effect of over 45% in size; also: potency is read from the fitted curve at half-maximal effect
Method in brief: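 p53RE-bla HCT-116 cells were exposed to compounds for 16 h at 37 C; after the beta-lactamase FRET read in the same wells, CellTiter-Glo was added and luminescence (intracellular ATP) read after 30 min at room temperature.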

[10] = biological target: Muscarinic acetylcholine receptor M1 (Homo sapiens) (UniProt P11229); assay: Cholinergic receptor muscarinic 1 (CHRM1) small molecule agonists, cell-based qHTS assay (AID 1963589); also: nearly all actives have a fitted effect of over 35% in size
Muscarinic acetylcholine receptor M1 (Homo sapiens), sequence (P11229 whole entry, looked up): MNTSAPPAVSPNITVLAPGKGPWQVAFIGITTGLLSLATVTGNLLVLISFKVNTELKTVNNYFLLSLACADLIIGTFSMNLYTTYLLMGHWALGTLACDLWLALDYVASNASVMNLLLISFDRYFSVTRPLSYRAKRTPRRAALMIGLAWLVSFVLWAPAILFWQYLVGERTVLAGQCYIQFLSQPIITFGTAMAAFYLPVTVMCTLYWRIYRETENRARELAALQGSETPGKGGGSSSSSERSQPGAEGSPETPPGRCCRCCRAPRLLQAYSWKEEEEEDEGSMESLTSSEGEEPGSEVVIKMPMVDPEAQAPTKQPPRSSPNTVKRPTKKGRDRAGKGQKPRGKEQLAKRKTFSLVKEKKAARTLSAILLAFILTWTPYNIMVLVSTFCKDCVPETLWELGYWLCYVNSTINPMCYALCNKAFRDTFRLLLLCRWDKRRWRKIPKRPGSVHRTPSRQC
Method in brief: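 CHO cells stably expressing human CHRM1, seeded 18 h at 37 C/5% CO2, dye-loaded 1 h at 37 C, then given compound in agonist mode; intracellular calcium fluorescence read kinetically at 1 s intervals. Fifteen concentrations, three independent runs.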

[11] = biological target: Beta-2 adrenergic receptor (Homo sapiens) (UniProt P07550); assay: Adrenergic beta2 receptor (ADRB2) small molecule antagonists, cell-based qHTS assay (AID 1963592); also: series mostly up to about 92 µM; nearly all actives have a fitted effect of over 50% in size
Beta-2 adrenergic receptor (Homo sapiens), sequence (P07550 whole entry, looked up): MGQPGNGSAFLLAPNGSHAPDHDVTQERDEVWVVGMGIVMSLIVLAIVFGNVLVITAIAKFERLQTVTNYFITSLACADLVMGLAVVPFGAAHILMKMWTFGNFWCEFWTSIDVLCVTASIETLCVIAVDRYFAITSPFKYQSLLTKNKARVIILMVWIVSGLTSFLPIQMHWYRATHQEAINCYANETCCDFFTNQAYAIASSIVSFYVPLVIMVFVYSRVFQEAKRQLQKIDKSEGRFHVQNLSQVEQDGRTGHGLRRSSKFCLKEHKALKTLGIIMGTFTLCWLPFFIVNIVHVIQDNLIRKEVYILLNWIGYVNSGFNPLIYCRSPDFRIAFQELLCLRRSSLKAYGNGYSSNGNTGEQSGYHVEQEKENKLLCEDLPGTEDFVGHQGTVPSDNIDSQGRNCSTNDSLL
Method in brief: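 Cells (CHO, stable ADRB2 overexpression) incubated 18-20hr at 37C; compounds added from DMSO; agonist mix (1nM isoproterenol, 100uM IBMX, 25uM Ro-20-1724) added; 0.5hr RT; d2-cAMP and anti-cAMP-cryptate added; 1hr RT; 665/615 nm read.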

[12] = biological target: D(2) dopamine receptor (Homo sapiens) (UniProt P14416); assay: Dopamine D2 receptor (DRD2) small molecule antagonists, cell-based qHTS assay (AID 1963595; active = well fitted inhibition curve with a large enough effect in the signal ratio in the repeat runs, with a control signal flat; the % refers to the signal ratio; also: potency is read from the fitted curve at half-maximal effect)
D(2) dopamine receptor (Homo sapiens), sequence (P14416 whole entry, looked up): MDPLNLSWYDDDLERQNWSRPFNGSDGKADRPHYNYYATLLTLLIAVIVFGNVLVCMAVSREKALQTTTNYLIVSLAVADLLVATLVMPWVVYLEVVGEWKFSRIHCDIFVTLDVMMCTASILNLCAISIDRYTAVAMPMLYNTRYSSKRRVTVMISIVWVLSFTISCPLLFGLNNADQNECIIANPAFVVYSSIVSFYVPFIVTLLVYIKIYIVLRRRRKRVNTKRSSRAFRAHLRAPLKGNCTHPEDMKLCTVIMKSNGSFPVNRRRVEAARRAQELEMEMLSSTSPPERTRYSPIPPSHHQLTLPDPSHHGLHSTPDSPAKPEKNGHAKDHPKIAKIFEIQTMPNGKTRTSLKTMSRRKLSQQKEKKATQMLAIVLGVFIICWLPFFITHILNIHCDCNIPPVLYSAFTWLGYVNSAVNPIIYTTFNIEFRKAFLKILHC
Method in brief: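 Antagonism was scored as restored cAMP in HEK293-DRD2 cells. These cells were stimulated with 200 nM NKH477 and 12 nM quinpirole for 30 min at room temperature, in the presence of 0.1 mM Ro20-1724.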

[13] = biological target: 5-hydroxytryptamine receptor 2A (Homo sapiens) (UniProt P28223); assay: 5-hydroxytryptamine receptor 2A (HTR2A) small molecule antagonists, cell-based qHTS assay (AID 1963586); also: nearly all actives have a fitted effect of over 45% in size
Method in brief: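 Antagonist-mode intracellular calcium assay: DOI (4 nM) added after 5 min compound pre-incubation at room temperature to dye-loaded HTR2A-CHO cells. Fluorescence followed for 3 min, sampled every second.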

[14] = biological target: Muscarinic acetylcholine receptor M1 (Homo sapiens) (UniProt P11229); assay: Cholinergic receptor muscarinic 1 (CHRM1) small molecule antagonists, cell-based qHTS assay (AID 1963588); also: nearly all actives have a fitted effect of over 40% in size; also: potency is read from the fitted curve at half-maximal effect
Method in brief: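 CHRM1-CHO calcium-flux assay, antagonist mode. Cells were seeded 18 h, dye-loaded 1 h at 37 C and given compound for 5 min at RT, then acetylcholine was added at 50nM. FDSS fluorescence was read 3 min; 15 concentrations, three runs.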

[15] = cAMP Responsive Elements (CRE) small molecule agonists, cell-based qHTS assay (AID 1963590)
Method in brief: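 CRE-bla HEK 293T cells in DMEM with 10% dialyzed FBS, NEAA, pyruvate and 25 mM HEPES were plated 18 h at 37 C/5% CO2, then exposed to compounds in DMSO for 3 h before LiveBLAzer B/G FRET substrate addition.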

[16] = cAMP Responsive Elements (CRE) small molecule antagonists, cell-based qHTS assay (AID 1963591; active = well fitted inhibition curve with a large enough effect in the signal ratio in the repeat runs, not every such curve was filed as active; the % refers to the signal ratio; also: potency is read from the fitted curve at half-maximal effect)
Method in brief: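 CRE-bla HEK293T cells were plated 18 h at 37 °C/5% CO2, pinned with compound in DMSO, then stimulated with NKH477 at 0.25 uM final for 3 h. LiveBLAzer B/G FRET substrate was added and plates incubated 2 h at room temperature.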

[17] = biological target: D(2) dopamine receptor (Homo sapiens) (UniProt P14416); assay: Dopamine D2 receptor (DRD2) small molecule agonists, cell-based qHTS assay (AID 1963594); also: nearly all actives have a fitted effect of over 35% in size
Method in brief: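 cAMP accumulation in DRD2-HEK293 cells measured by HTRF after 1 h detection; compounds added 10 min before NKH477 (200nM […]) forskolin-analogue stimulation, 30 min at room temperature, with Ro20-1724 present at 0.1 mM final.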

[18] = p53 small molecule agonists, cell-based qHTS assay with human liver microsomes (AID 1963577);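 also: p53 response element beta-lactamase reporter cells with liver microsomes plus NADPH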
Method in brief: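 In this qHTS, p53 response-element beta-lactamase cells receive test compound together with a microsome/NADPH activating system (0.5 mg/mL final each) and are incubated 16 h at 37 C before LiveBLAzer fluorescence detection.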

[19] = p53 small molecule agonists, cell-based qHTS assay (AID 1963582; active = well fitted activation curve with a large enough effect in the signal ratio in the repeat runs, not every such curve was filed as active; the % refers to the signal ratio)
Method in brief: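 p53RE-bla beta-lactamase reporter cells rested 5 h at 37 C/5% CO2, then received compounds in DMSO by pin transfer and were incubated 16 h at 37 C. LiveBLAzer B/G FRET substrate was loaded for 2 h at room temperature before fluorescence reading.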
% is scaled to controls: 0 for no effect and ±100 for the full control effect.

CCCN(CCC)c1c([N+](=O)[O-])cc(S(N)(=O)=O)cc1[N+](=O)[O-]
active: Potency [1] 51.8 µM | Potency [5] 38.8 µM | Potency [6] 49.4 µM | Potency [7] 37 µM
inactive: Potency [2] | Potency [3] | Potency [4]

C=CCC1=C(C)C(OC(=O)C2C(C=C(C)C)C2(C)C)CC1=O (stereo not given)
active: Potency [1] 34.4 µM | Potency [2] 23 µM | Potency [9] 28.9 µM | Potency [12] 57.8 µM
inactive: Potency [3] | Potency [4] | Potency [8] | Potency [7] | Potency [10] | Potency [11]

COc1nn(C(=O)NS(=O)(=O)c2ccccc2OC(F)(F)F)c(=O)n1C
inactive: Potency [1] | Potency [2] | Potency [3] | Potency [4] | Potency [6] | Potency [9] | Potency [13] | Potency [14] | Potency [15] | Potency [16] | Potency [11] | Potency [17] | Potency [12]

CCNc1nc(NC(C)C(C)C)nc(SC)n1 (stereo not given)
inactive: Potency [1] | Potency [2] | Potency [3] | Potency [4] | Potency [5] | Potency [6] | Potency [9] | Potency [13] | Potency [14] | Potency [15] | Potency [16] | Potency [11] | Potency [12]

O=c1[nH]c2ccccc2o1
inactive: Potency [1] | Potency [2] | Potency [3] | Potency [4] | Potency [5] | Potency [6] | Potency [9] | Potency [7] | Potency [14] | Potency [10] | Potency [15] | Potency [16] | Potency [11] | Potency [17] | Potency [12]

CCCCCCCCCC[N+](C)(C)CCCCCCCCCC
active: Potency [1] 27.3 µM | Potency [6] 45.8 µM | Potency [14] 10.6 µM | Potency [16] 43.3 µM
inactive: Potency [2] | Potency [3] | Potency [4] | Potency [18] | Potency [8] | Potency [17]

CC(C)(C)NC[C@H](O)c1ccc(O)cc1Cl
active: Potency [12] 0.0841 µM
inactive: Potency [1] | Potency [2] | Potency [3] | Potency [4] | Potency [8] | Potency [5] | Potency [6] | Potency [9] | Potency [19] | Potency [14] | Potency [10] | Potency [16] | Potency [17]

O=S(=O)(C(Cl)(Cl)Cl)C(Cl)(Cl)Cl
inactive: Potency [3] | Potency [4] | Potency [18] | Potency [5] | Potency [9] | Potency [14] | Potency [10] | Potency [11] | Potency [12]
active: Potency [1] 24.3 µM | Potency [2] 8.63 µM | Potency [7] 49 µM

CN(C)CCc1c[nH]c2ccccc12
active: Potency [2] 108 µM | Potency [7] 0.0109 µM
inactive: Potency [1] | Potency [3] | Potency [4] | Potency [6] | Potency [14] | Potency [10] | Potency [15] | Potency [16] | Potency [17] | Potency [12]

CN(C)C1CCCCC1
inactive: Potency [1] | Potency [2] | Potency [3] | Potency [4] | Potency [5] | Potency [6] | Potency [9] | Potency [13] | Potency [7] | Potency [14] | Potency [10] | Potency [15] | Potency [16] | Potency [11] | Potency [17]

CS(=O)(=O)c1cc(C(F)(F)F)ccc1C(=O)c1cnoc1C1CC1
inactive: Potency [1] | Potency [2] | Potency [3] | Potency [4] | Potency [18] | Potency [8] | Potency [6] | Potency [9] | Potency [19] | Potency [13] | Potency [7] | Potency [10] | Potency [15] | Potency [16] | Potency [12]

CCSCc1ccccc1OC(=O)NC
inactive: Potency [1] | Potency [2] | Potency [3] | Potency [4] | Potency [5] | Potency [6] | Potency [9] | Potency [19] | Potency [13] | Potency [7] | Potency [14] | Potency [10] | Potency [15] | Potency [16] | Potency [12]

COP(N)(=S)OC
inactive: Potency [1] | Potency [2] | Potency [3] | Potency [4] | Potency [5] | Potency [6] | Potency [9] | Potency [19] | Potency [7] | Potency [14] | Potency [10] | Potency [15] | Potency [16] | Potency [11] | Potency [17]

C=CC(=O)OCC(COC(=O)C=C)(COC(=O)C=C)COC(=O)C=C
inactive: Potency [3] | Potency [4] | Potency [18] | Potency [8] | Potency [13] | Potency [7] | Potency [14] | Potency [10] | Potency [11] | Potency [17]
active: Potency [1] 9.69 µM | Potency [2] 6.11 µM | Potency [5] 4.08 µM | Potency [9] 10.2 µM | Potency [12] 54.5 µM

CCOC(=O)/C=C(C)/C=C/C[C@@H](C)CCCC(C)C
inactive: Potency [1] | Potency [3] | Potency [4] | Potency [18] | Potency [5] | Potency [6] | Potency [9] | Potency [19] | Potency [7] | Potency [14] | Potency [10] | Potency [15] | Potency [16] | Potency [11] | Potency [17] | Potency [12]
active: Potency [2] 68.6 µM

CC(C)(C)c1ccc(CCOc2ncnc3ccccc23)cc1
inactive: Potency [1] | Potency [2] | Potency [3] | Potency [4] | Potency [5] | Potency [6] | Potency [9] | Potency [13] | Potency [7] | Potency [14] | Potency [10] | Potency [15] | Potency [16] | Potency [11] | Potency [17] | Potency [12]

CC(C)(C)OO
inactive: Potency [1] | Potency [2] | Potency [3] | Potency [4] | Potency [18] | Potency [8] | Potency [6] | Potency [19] | Potency [15] | Potency [16] | Potency [17] | Potency [12]

Nc1c(Br)cc(Br)c2c1C(=O)c1ccccc1C2=O
inactive: activity change, negative = cytotoxicity [1] -10.3% [at 19 µM] | activity, positive = activation [2] 4.98% [at 19 µM] | activation [3] 7.67% [at 15.8 µM] | activation [4] 0.165% [at 11.8 µM] | activity change, negative = cytotoxicity [5] 2.22% [at 13.5 µM] | activity change, negative = cytotoxicity [6] -8.42% [at 13.5 µM] | activity change, negative = cytotoxicity [9] 13.4% [at 13.5 µM] | activity, negative = inhibition [13] 6.3% [at 12.7 µM] | activity, negative = inhibition [14] -4.93% [at 12.6 µM] | activation [10] -0.118% [at 15.8 µM] | activation [15] -1.39% [at 19 µM] | activity change, negative = inhibition [11] 17.4% [at 19 µM] | activation [17] -0.116% [at 19 µM] | activity change, negative = inhibition [12] 9% [at 18.9 µM]
